Measurements taken from PMC7862700, “An all-to-all approach to the identification of sequence-specific readers for epigenetic DNA modifications on cytosine”.

Tests used:
Experiment in all cases: DAPPL (digital affinity profiling via proximity ligation, sequencing); 10 mM Tris-HCl pH 7.5, 50 mM NaCl, 1 mM DTT, 4% glycerol, room temperature, 30 min; GST-TFs on glutathione beads, 16-mer random dsDNA library, 0.1% formaldehyde crosslink after washing; high values mean tight binding
FEV = molecular target: T1, FEV (Homo sapiens, UniProt Q99581 1-238); settings: protein: recombinant; tags: N-terminal GST; dsDNA, one strand shown
T1 sequence: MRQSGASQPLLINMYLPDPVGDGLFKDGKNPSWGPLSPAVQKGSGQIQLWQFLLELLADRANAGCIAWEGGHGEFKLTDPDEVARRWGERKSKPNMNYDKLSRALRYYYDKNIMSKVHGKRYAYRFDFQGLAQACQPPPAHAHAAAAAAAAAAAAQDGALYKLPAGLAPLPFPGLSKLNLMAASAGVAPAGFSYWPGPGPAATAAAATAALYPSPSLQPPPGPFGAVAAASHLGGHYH
How it was run: (§1)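 After expression in yeast as GST fusions, human transcription factors were bound to glutathione beads, DNA-barcoded and mixed with a tag-only sample. The pools were incubated with 200 nmole of a 16-mer random double-stranded DNA library in Tris/NaCl/DTT/glycerol buffer (30 min, room temperature), washed and crosslinked with 0.1% formaldehyde. Proximity ligation with BsaI/T4 ligase ran for 1 h at 37 °C, before PCR amplification and sequencing on an Illumina NextSeq500. Binding signal is a hexamer's read frequency for a factor divided by its frequency for the tag-only sample.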

ETV5 = ETV5 (Homo sapiens, UniProt P41161 1-510); settings: protein: recombinant; tags: N-terminal GST; dsDNA, one strand shown
ETV5, sequence (P41161 whole entry): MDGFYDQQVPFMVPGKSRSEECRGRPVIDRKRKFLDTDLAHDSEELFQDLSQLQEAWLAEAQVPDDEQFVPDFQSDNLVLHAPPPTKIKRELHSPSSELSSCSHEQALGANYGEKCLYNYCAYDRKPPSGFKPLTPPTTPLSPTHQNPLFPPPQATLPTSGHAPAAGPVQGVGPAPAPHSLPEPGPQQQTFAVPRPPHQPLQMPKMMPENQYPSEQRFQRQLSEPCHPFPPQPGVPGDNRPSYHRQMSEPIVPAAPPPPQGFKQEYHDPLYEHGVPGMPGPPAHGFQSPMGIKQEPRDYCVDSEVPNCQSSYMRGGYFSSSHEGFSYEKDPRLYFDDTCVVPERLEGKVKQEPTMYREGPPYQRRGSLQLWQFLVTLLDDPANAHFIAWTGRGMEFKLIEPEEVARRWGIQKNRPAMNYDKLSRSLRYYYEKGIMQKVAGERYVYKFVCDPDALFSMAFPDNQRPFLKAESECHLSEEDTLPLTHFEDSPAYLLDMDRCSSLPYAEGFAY
How it was run: as §1

HSF1 = HSF1 (Homo sapiens, UniProt Q00613 1-529); settings: protein: recombinant; tags: N-terminal GST; chain copies: 3; dsDNA, one strand shown
HSF1, sequence (Q00613 whole entry): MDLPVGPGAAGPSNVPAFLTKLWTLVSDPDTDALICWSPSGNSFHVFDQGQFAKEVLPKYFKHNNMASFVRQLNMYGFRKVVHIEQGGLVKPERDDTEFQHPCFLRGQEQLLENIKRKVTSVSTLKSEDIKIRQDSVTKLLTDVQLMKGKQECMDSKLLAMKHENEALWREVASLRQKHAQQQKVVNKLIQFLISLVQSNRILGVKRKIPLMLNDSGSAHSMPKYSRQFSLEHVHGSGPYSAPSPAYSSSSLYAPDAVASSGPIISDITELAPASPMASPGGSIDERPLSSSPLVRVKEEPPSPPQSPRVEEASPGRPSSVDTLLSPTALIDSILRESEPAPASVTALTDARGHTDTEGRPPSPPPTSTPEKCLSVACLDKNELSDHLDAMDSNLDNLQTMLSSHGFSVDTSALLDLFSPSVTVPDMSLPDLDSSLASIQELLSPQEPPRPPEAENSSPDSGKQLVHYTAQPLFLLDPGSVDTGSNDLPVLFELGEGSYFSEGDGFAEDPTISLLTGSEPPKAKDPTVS
How it was run: as §1

SPIC = molecular target: T2, SPIC (Homo sapiens, UniProt Q8N5J4 1-248); settings: protein: recombinant; tags: N-terminal GST; dsDNA, one strand shown
T2 sequence: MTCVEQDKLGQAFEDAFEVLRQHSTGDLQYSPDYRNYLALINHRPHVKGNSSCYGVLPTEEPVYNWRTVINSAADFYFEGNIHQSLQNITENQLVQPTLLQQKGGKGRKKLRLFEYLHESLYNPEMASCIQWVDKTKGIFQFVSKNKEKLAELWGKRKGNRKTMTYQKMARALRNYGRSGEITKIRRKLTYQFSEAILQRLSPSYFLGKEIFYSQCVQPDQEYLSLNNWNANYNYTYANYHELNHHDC
How it was run: as §1

ELF4 = ELF4 (Homo sapiens, UniProt Q99607 1-663); settings: protein: recombinant; tags: N-terminal GST; dsDNA, one strand shown
ELF4, sequence (Q99607 whole entry): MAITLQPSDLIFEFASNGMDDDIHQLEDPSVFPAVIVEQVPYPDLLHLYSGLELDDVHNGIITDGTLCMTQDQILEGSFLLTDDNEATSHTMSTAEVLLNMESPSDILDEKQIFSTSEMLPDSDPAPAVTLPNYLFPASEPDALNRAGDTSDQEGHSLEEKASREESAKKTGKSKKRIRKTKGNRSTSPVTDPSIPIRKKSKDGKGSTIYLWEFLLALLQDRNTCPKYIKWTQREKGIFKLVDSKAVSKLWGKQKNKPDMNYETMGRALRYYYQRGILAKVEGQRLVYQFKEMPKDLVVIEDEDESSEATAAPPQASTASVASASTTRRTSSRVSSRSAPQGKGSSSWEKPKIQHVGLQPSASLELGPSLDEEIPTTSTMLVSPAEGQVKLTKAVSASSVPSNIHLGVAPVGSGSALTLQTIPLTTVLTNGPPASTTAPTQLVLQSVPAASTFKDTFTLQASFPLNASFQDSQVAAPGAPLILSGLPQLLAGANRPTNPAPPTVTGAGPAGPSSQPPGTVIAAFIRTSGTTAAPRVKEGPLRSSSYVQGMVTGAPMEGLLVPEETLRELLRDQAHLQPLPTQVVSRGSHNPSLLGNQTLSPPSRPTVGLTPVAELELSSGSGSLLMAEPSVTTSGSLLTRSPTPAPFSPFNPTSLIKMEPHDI
How it was run: as §1

ELK4 = molecular target: T3, ELK4 (Homo sapiens, UniProt P28324-2 1-405); settings: protein: recombinant; tags: N-terminal GST; dsDNA, one strand shown
T3 sequence: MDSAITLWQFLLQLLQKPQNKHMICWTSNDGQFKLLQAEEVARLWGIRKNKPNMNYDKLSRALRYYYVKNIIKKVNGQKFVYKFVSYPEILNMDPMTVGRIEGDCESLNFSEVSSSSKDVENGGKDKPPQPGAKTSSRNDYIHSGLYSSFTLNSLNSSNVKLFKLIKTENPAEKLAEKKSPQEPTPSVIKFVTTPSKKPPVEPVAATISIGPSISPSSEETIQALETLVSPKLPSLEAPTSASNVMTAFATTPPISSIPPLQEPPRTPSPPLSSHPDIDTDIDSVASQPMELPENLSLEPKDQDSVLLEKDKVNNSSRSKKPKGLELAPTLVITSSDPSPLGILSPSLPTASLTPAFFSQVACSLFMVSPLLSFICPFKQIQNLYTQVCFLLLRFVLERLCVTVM
How it was run: as §1

ETV2 = molecular target: T4, ETV2 (Homo sapiens, UniProt O00321 1-342); settings: protein: recombinant; tags: N-terminal GST; dsDNA, one strand shown
T4 sequence: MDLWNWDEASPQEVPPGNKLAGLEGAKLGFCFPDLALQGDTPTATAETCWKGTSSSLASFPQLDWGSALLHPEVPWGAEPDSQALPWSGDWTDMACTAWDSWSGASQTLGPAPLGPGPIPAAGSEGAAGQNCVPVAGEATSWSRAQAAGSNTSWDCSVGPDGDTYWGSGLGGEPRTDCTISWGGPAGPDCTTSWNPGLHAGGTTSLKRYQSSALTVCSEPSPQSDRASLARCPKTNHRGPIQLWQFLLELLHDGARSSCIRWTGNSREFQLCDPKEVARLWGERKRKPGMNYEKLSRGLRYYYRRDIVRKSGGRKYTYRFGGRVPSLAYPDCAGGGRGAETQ
How it was run: as §1

ELF3 = molecular target: T5, ELF3 (Homo sapiens, UniProt P78545 1-371); settings: protein: recombinant; tags: N-terminal GST; dsDNA, one strand shown
T5 sequence: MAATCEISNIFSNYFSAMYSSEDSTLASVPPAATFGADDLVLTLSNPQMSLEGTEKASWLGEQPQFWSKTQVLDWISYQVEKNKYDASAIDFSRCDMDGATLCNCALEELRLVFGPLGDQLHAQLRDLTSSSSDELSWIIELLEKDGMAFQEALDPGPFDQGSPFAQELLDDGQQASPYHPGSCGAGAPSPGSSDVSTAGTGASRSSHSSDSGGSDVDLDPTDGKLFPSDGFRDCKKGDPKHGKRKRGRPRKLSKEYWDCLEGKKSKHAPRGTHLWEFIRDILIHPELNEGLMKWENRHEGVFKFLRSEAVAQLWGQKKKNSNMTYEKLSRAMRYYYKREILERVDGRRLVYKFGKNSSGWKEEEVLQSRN
How it was run: as §1

CRX = CRX (Homo sapiens, UniProt O43186 1-299); settings: protein: recombinant; tags: N-terminal GST; dsDNA, one strand shown
CRX, sequence (O43186 whole entry): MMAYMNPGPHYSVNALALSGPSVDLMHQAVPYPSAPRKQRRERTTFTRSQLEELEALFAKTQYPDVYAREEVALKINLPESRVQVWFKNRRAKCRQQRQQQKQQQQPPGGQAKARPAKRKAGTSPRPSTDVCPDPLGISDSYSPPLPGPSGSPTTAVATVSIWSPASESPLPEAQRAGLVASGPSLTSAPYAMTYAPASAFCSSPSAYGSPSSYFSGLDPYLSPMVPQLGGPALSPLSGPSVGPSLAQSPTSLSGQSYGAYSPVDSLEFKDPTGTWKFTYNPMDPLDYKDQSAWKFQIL
How it was run: as §1

ETV1 = ETV1 (Homo sapiens, UniProt P50549 1-477); settings: protein: recombinant; tags: N-terminal GST; dsDNA, one strand shown
ETV1, sequence (P50549 whole entry): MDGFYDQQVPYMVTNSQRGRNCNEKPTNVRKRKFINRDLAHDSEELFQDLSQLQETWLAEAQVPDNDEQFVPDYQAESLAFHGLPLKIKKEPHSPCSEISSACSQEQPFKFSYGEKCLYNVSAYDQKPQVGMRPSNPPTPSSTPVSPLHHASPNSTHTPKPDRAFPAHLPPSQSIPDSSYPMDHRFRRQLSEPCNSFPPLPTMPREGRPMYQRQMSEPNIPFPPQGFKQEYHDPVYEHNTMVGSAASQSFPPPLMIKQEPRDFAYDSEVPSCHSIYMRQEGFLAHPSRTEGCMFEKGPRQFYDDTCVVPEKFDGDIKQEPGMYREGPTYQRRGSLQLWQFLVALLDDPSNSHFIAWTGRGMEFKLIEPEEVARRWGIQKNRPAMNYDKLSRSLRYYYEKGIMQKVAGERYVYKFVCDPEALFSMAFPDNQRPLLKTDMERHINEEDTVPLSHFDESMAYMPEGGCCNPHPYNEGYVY
How it was run: as §1

ERF = molecular target: T6, ERF (Homo sapiens, UniProt P50548 1-548); settings: protein: recombinant; tags: N-terminal GST; dsDNA, one strand shown
T6 sequence: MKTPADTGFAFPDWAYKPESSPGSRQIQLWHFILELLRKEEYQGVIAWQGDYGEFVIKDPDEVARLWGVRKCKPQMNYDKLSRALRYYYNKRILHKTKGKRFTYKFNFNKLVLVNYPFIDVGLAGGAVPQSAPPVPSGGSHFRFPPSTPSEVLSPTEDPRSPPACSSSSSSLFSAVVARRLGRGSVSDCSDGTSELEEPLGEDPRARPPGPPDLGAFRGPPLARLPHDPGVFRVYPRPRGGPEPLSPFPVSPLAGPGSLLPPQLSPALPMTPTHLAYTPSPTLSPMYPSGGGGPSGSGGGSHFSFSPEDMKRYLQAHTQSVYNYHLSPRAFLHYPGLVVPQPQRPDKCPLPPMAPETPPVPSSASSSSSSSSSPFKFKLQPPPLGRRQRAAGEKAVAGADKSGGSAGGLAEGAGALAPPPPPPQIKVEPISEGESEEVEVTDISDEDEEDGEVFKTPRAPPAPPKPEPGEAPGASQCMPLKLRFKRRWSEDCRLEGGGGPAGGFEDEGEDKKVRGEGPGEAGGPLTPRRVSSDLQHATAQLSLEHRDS
How it was run: as §1

ETV3L = molecular target: T7, ETV3L (Homo sapiens, UniProt Q6ZN32 1-361); settings: protein: recombinant; tags: N-terminal GST; dsDNA, one strand shown
T7 sequence: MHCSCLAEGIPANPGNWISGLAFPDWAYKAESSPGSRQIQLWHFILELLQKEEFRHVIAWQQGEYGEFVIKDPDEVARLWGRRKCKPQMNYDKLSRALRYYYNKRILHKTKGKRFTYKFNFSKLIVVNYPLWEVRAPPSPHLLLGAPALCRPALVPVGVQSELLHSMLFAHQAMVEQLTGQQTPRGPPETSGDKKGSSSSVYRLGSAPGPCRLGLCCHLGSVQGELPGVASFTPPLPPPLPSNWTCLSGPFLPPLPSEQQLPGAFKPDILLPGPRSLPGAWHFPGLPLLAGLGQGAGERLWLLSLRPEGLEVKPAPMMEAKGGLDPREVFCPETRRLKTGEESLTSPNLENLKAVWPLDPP
How it was run: as §1

ETS2 = molecular target: T8, ETS2 (Homo sapiens, UniProt P15036 1-469); settings: protein: recombinant; tags: N-terminal GST; dsDNA, one strand shown
T8 sequence: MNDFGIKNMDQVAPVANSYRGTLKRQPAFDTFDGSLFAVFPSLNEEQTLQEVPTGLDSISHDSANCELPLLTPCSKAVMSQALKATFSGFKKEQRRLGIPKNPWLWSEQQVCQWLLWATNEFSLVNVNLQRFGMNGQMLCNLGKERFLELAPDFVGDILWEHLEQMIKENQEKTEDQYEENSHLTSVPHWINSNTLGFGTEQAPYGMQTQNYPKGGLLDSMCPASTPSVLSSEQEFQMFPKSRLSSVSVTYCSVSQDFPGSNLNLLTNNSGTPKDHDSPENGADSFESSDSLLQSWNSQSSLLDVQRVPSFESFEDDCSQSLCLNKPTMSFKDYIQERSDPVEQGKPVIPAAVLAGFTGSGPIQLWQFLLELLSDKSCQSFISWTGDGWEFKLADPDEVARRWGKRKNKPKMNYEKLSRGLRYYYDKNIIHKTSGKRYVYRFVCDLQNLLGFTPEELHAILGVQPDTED
How it was run: as §1

SPDEF = molecular target: T9, SPDEF (Homo sapiens, UniProt O95238 1-335); settings: protein: recombinant; tags: N-terminal GST; dsDNA, one strand shown
T9 sequence: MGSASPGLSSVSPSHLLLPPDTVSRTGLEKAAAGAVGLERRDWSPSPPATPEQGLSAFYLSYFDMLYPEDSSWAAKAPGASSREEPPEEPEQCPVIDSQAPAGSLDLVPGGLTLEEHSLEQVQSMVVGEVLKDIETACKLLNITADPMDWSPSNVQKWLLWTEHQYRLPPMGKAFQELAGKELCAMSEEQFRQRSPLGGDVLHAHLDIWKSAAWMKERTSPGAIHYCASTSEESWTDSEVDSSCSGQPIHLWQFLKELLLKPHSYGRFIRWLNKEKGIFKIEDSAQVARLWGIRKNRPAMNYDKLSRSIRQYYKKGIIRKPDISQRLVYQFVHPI
How it was run: as §1

ETV7 = molecular target: T10, ETV7 (Homo sapiens, UniProt Q9Y603 1-341); settings: protein: recombinant; tags: N-terminal GST; dsDNA, one strand shown
T10 sequence: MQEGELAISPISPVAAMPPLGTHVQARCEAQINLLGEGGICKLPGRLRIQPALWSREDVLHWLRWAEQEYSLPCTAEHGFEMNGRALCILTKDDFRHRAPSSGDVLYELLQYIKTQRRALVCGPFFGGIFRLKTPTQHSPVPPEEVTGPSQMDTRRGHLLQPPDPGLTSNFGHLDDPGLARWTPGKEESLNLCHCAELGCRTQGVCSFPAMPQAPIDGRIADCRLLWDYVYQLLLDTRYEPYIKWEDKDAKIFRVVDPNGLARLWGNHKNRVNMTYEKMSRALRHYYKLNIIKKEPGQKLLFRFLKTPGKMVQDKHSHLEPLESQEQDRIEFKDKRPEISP
How it was run: as §1

ELF5 = molecular target: T11, ELF5 (Homo sapiens, UniProt Q9UKW6-2 1-255); settings: protein: recombinant; tags: N-terminal GST; dsDNA, one strand shown
T11 sequence: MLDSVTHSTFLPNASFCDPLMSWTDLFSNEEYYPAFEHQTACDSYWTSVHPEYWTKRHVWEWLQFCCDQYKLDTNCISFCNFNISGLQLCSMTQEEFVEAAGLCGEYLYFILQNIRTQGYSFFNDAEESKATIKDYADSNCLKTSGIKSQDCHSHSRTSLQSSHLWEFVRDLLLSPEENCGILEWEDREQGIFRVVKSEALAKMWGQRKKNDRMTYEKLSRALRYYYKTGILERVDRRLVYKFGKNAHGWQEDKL
How it was run: as §1

ETV3 = molecular target: T12, ETV3 (Homo sapiens, UniProt P41162-2 1-143); settings: protein: recombinant; tags: N-terminal GST; dsDNA, one strand shown
T12 sequence: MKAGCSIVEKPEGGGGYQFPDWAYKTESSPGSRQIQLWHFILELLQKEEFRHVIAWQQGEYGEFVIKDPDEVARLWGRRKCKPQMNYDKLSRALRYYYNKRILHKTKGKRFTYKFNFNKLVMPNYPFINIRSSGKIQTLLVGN
How it was run: as §1

ETV6 = ETV6 (Homo sapiens, UniProt P41212 1-452); settings: protein: recombinant; tags: N-terminal GST; dsDNA, one strand shown
ETV6, sequence (P41212 whole entry): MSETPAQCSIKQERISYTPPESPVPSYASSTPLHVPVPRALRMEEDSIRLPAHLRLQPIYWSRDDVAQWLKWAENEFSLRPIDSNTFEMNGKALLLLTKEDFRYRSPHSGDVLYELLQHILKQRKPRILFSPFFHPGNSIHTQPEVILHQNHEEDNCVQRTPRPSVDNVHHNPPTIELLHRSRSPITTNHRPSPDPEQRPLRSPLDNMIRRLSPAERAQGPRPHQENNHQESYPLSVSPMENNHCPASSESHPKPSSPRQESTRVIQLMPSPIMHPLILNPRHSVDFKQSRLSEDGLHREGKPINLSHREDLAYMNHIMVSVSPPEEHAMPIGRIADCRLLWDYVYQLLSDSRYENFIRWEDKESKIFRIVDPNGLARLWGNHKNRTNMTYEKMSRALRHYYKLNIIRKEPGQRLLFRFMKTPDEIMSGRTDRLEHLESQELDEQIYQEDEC
How it was run: as §1

With CTATTC the binding signal (FEV) was 1.28 fold enrichment (6-mer frequency, TF over GST control), the binding signal (ETV5) was 1.35 fold enrichment (6-mer frequency, TF over GST control) and the binding signal (HSF1) was 1.57 fold enrichment (6-mer frequency, TF over GST control). The binding signal (SPIC) was 1.49 fold enrichment (6-mer frequency, TF over GST control), the binding signal (ELF4) was 1.26 fold enrichment (6-mer frequency, TF over GST control) and the binding signal (ELK4) was 1.32 fold enrichment (6-mer frequency, TF over GST control). The binding signal (ETV2) was 1.37 fold enrichment (6-mer frequency, TF over GST control), the binding signal (ELF3) was 1.38 fold enrichment (6-mer frequency, TF over GST control) and the binding signal (CRX) was 1.16 fold enrichment (6-mer frequency, TF over GST control). For the same sequence, the binding signal (ETV1) was 1.28 fold enrichment (6-mer frequency, TF over GST control), the binding signal (ERF) was 1.33 fold enrichment (6-mer frequency, TF over GST control) and the binding signal (ETV3L) was 1.4 fold enrichment (6-mer frequency, TF over GST control). For the same sequence, the binding signal (ETS2) was 1.32 fold enrichment (6-mer frequency, TF over GST control), the binding signal (SPDEF) was 1.41 fold enrichment (6-mer frequency, TF over GST control) and the binding signal (ETV7) was 1.34 fold enrichment (6-mer frequency, TF over GST control). For the same sequence, the binding signal (ELF5) was 1.29 fold enrichment (6-mer frequency, TF over GST control), the binding signal (ETV3) was 1.33 fold enrichment (6-mer frequency, TF over GST control) and the binding signal (ETV6) was 1.4 fold enrichment (6-mer frequency, TF over GST control).
